Screening results from PubChem BioAssay.
Most compounds without a hit are left out; they make up all but 8.7% or so of the library.
Vaccinia Venus = inhibitors of vaccinia virus (Venus reporter) | Vaccinia virus Venus reporter expression, fluorescence | Potency, µM (top dose mostly 36.5 µM), for the others: at the top dose activity change, negative = inhibition, hits mostly inhibitors | 0.46% of 330,000 active | AID 720580; calls by dose curve; tested in A549 cells; note: nearly all actives have a fitted effect of over 30% in size
Pf growth 48h = inhibits P. falciparum growth in the first generation, 48 h. AID 504832. P. falciparum luciferase growth in erythrocytes, 48 h. 5.9% of 310,000 active. Potency, µM (top dose mostly 28.7 µM), for inactives: at the top dose activity change, negative = inhibition, most hits filed as inhibitors
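Cell-based growth assay: transgenic P. falciparum expressing firefly luciferase, cultured in red cells within RPMI 1640 containing 0.5% w/v Albumax, 24 mM bicarbonate and gentamycin. A drop in luciferase activity indicates inhibition.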
AMA1 RON2 block = AMA1-RON2 (P. falciparum) interaction inhibition | AlphaScreen AMA1-biotinylated RON2 peptide binding | Potency, µM (titrated, usually from 58.2 µM), for the others: top-dose activity change, negative = inhibition, actives largely listed as inhibitors | 0.2% of 360,000 active;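 note: 0% = vehicle wells and -100% = peptide control; nearly all actives have a fitted effect of over 45% in size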
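AMA1 (3D7) with his tag at 25 nM final met compounds first, then biotinylated RON2 peptide at 25 nM; detection used donor plus acceptor beads, 10 µg/mL apiece, read by AlphaScreen after 30 min at room temperature.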
Pf growth 96h = P. falciparum growth inhibition at 96 hour, primary screen for plastid delayed-death inhibitors | Potency, µM (titrated, usually from 28.7 µM), for inactives: at the top dose activity change, negative = inhibition, hits mostly inhibitors | 6.9% of 320,000 active | AID 504834 | P. falciparum luciferase reporter growth, 96 h
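Cell-based qHTS: luciferase-tagged P. falciparum in erythrocytes (2% hematocrit, 0.05% parasitemia final) incubated with compounds for 96 hours, 37 C, 5% CO2; luciferase detection reagent then added and luminescence measured.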
VACV mCherry inh = vaccinia inhibition (mCherry reporter); Vaccinia virus mCherry reporter infection, fluorescence; Potency, µM (series often up to 36.5 µM), without a hit: at the highest dose activity change, negative = inhibition, actives largely listed as inhibitors; 0.63% of 310,000 active; AID 720579; calls by dose curve; tested in A549 cells; note: nearly all actives have a fitted effect of over 35% in size
* = called active by the depositor; i = inactive; ? = inconclusive; nt = not tested or not shown; [ ] = remark or other dose. Unless noted, calls come from the whole dose curve; as a rule, active = well fitted curve in the direction sought with a large enough effect; inconclusive = small, poorly fitted or top-dose-only effect, or another doubt; inactive = no such curve, though single readings can be large; an effect the other way counts as inactive or inconclusive. Unless noted, % is set by controls: 0 for no effect and ±100 for the full control effect; potency is the fitted concentration of half-maximal effect.

SMILES	Vaccinia Venus	Pf growth 48h	AMA1 RON2 block	Pf growth 96h	VACV mCherry inh
COc1ccc(OC)c(C(=O)N(Cc2cc3cccc(C)c3nc2N2CCC(O)CC2)C2CC2)c1	-12%	nt	nt	nt	-13%
COCCN(C(=O)COC(=O)c1ccc(-c2ccccc2)cc1)c1c(N)n(Cc2ccccc2)c(=O)[nH]c1=O	?	nt	2%[11.6 µM]	nt	?
CCC(=O)Oc1ccc(C2Nc3ccccc3-c3nnc(SC)nc3O2)cc1 (stereo unspecified)	-2%	nt	nt	nt	-18%
CCCCCCCn1c(=N)n(CC(O)c2ccco2)c2ccccc21 (stereo unspecified)	-23%	4.1µM*	-17%	?	?
CCN(Cc1ccccc1)C(=O)C1CCN(S(=O)(=O)c2ccc3c(c2)OCCO3)CC1	-10%	?	0%	13µM*	-14%
CCCn1c(SCc2nc(-c3ccccc3OCC)no2)nnc1-c1ccc(Cl)cc1	-17%	nt	nt	nt	-12%
COc1ccc(CN(Cc2cccnc2)S(=O)(=O)c2ccc(-n3cnnn3)c(OC)c2)cc1	-13%	12µM*	12%	22%	i
Nc1c2c(nc3ccc(Br)cc13)N(C1CCCCC1)CC2	nt	?	nt	10µM*	nt
Cc1ccc(N=Cc2c(O)n(-c3cc(Cl)ccc3N3CCOCC3)c(=O)c3ccccc23)cc1C	-19%	2.6µM*	-7%	nt	-3%
COC(=O)c1c(NC(=O)c2nc3ccccc3s2)sc2c1CCN(C(C)=O)C2	-26%	nt	79%	10µM*	-5%
Cc1ccc(-c2c(C(=O)N/N=C/c3ccsc3)nnn2-c2nonc2N)cc1	-10%[7.34 µM]	?	5%	?	i[7.34 µM]
Cc1ccc(Cl)cc1N1CCN(C(=O)c2c(C)oc3ncnc(N4CCCCC4)c23)CC1	-14%	nt	nt	nt	-22%
COc1ccc(C(=O)Nc2ccccc2N2CCN(C(=O)c3ccccc3)CC2)cc1Br	?	2.1µM*	-7%	?	?
CCOC(=O)c1sc2nc(CSc3ccccc3)nc(N3CCC(C(N)=O)CC3)c2c1C	10µM*	3.3µM*	-4%	4.1µM*	11µM*
CCN(CC)C(=O)[C@H]1C[C@H](CC(=O)NC/C=C(\C)CCC=C(C)C)C(=O)N2CCc3c([nH]c4ccc(Cl)cc34)[C@]12C	-24%	nt	-1%	nt	-2%
COc1cccc(-n2c(=O)c3cc(OC)c(OC)cc3n(CC(=O)Nc3ccccc3)c2=O)c1	-7%	nt	nt	nt	-14%
CCOc1ccccc1CNC(=O)CCc1c(C)nn(-c2ccc(N3CCCC3)nn2)c1C	-11%	nt	nt	nt	-4%
CS(=O)(=O)Nc1cccc(C2=NN(C(=O)c3ccccc3)C(c3cccs3)C2)c1 (stereo unspecified)	nt	13µM*	-11%	26%	nt
CCN1CCN(C(c2ccc(SC)cc2)c2c(O)cc(C)n(Cc3ccco3)c2=O)CC1 (stereo unspecified)	-7%	nt	nt	nt	-12%
Brc1ccc(CSc2ccc3nnc(-c4cccnc4)n3n2)cc1	-19%	?	-5%	?	-16%
CCCC(=O)Nc1c(C)n[nH]c1C	nt	1%	49%	0.59µM*	nt
O=C1CC(=Nc2ccccc2)NN1c1ccccc1	nt	?	-11%	13µM*	nt
CC(C)c1ccc(S(=O)(=O)N2CCN(C(=O)CCNC(=O)Nc3ccccc3)CC2)cc1	nt	12µM*	1%	?	nt
N#CC1=C(N)N=C(SCc2cccc3ccccc23)C(C(N)=O)C12CCCCC2 (stereo unspecified)	?	nt	-5%	12µM*	?
CC(C)(CO)NCc1c(OCc2ccc(Cl)cc2)ccc2ccccc12	?	?	0%	4.1µM*	?
SMILES	Vaccinia Venus	Pf growth 48h	AMA1 RON2 block	Pf growth 96h	VACV mCherry inh
Cc1ccc(N(Cc2cccs2)C(=O)c2ccc(Br)o2)cc1	-3%	nt	nt	nt	-10%
CCOC(=O)N1CCN(c2cc(=O)n(C3CCCCC3)c(=O)[nH]2)CC1	-9%	-6%	13%	?	15%[1.46 µM]
Cc1ccc(NC(=O)Cc2nc(CSc3nnc(-c4ccc5c(c4)OCO5)o3)cs2)cc1	nt	212%	5%	3.7µM*	nt
COC(=O)c1ccc(C23CC4(C2)[C@H](CN(C)[C@@H]4c2ccccc2)C3c2ccccc2)cc1 (stereo partly specified)	-17%	?	?	?	-15%
CCN(CC)c1nc(N2CCOCC2)c(C#N)c2c1CN(C)CC2	-19%	?	1%	10µM*	nt
O=C(c1ccc(S(=O)(=O)NCc2ccco2)cc1)N1CCN(c2ccc(F)cc2)CC1	nt	?	-9%	?	nt
Cc1ccccc1CNC(=O)CC1C(=O)NCCN1Cc1c(F)cccc1Cl (stereo unspecified)	-8%	0.83µM*	-9%	2.3µM*	-11%
Cc1c(C(=O)NCCc2cccnc2)cnn1-c1ncc2c(n1)-c1ccccc1CC2	-25%	nt	nt	nt	?
Cc1ccc(NC(=S)NC(=O)C2CC2)cc1Cl	nt	-26%	18%	9.3µM*	nt
CC1=C(C(=O)Nc2ccccc2C)C(c2sccc2C)n2ncnc2N1 (stereo unspecified)	2%	nt	nt	nt	-8%
C/C(=N\NC(=O)c1ccc(Cl)cc1)c1ccc(Br)s1	-16%	7.4µM*	9%	2.6µM*	-20%
COc1cccc(N2CCN(C(=O)c3cc4c(OC)c(OC)c(OC)cc4[nH]3)CC2)c1	nt	nt	-1%	7.4µM*	nt
O=C(NCc1ccccn1)Nc1ccc(Br)cc1	nt	13%	15%	1.7µM*	nt
CCOc1ccc(NC(=O)CSc2nc3ccccc3c(=O)n2CCC(=O)NC2CCCCC2)cc1	-1%	nt	nt	nt	-7%
Oc1c(C(c2cccc(Cl)c2)N2CCOCC2)sc2nc(-c3ccco3)nn12 (stereo unspecified)	-8%	nt	nt	nt	-14%
CCCCNc1nc2c(S(=O)(=O)c3ccc(C)cc3)nnn2c2ccsc12	-8%	nt	nt	nt	-11%
Cc1ccc(Cl)cc1Nc1nc(-c2sc(NC(=O)c3ccco3)nc2C)cs1	?	?	21%	9.3µM*	?
COCCCNC(=O)Cn1nc(N2CCN(c3ccccc3)CC2)ccc1=O	-5%	nt	nt	nt	-1%
Cc1ccc2[nH]c(=O)c(CN(CCCO)C(C)c3nnnn3Cc3ccco3)cc2c1 (stereo unspecified)	-8%	2.3µM*	-3%	-10%	-2%
N#CC1=C2N=C(N)c3c(sc4c3CCCCC4)N2C2=C(C(=O)CCC2)C1c1ccccc1 (stereo unspecified)	nt	2.9µM*	9%	4.7µM*	nt
COc1ccc(C2NN=C(c3ccc(C)cc3)S2)cc1OC (stereo unspecified)	0%	351%	-2%	1.9µM*	-8%
Cc1ccc(CNC(=O)CCCCn2c(=O)[nH]c3ccsc3c2=O)cc1	nt	-4%	14%	10µM*	nt
